# The source made the active and inactive calls.
# Key:
# [1] = system: PRMT1 (protein arginine N-methyltransferase 1); assay: small molecules binding arginine methyltransferase PRMT1 – biochemical, small-molecule microarray, 635 nm fluorescence, primary screen (AID 1088); conditions: higher = more signal;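 note: binding of Prmt1 protein to compounds spotted on small-molecule microarray slides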
# [2] = growth effects on S. cerevisiae YJM789 – YJM789 clinical isolate, OD600, 24 h, basal, primary screen (AID 1089); conditions: higher = more signal, called active from +8 up or from −8 down;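 note: growth of clinical yeast isolate S. cerevisiae YJM 789 seeded 1000 cells per well; test concentration not given here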
# [3] = S. pombe growth modifiers, basal conditions – strain 972, OD600, 24 h, no modulator, primary screen (AID 1090);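 note: basal condition with compound alone and no growth modifier present; test concentration not given here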; conditions: S. pombe 972 growth, higher = more signal, called active from +8 up or from −8 down
# [4] = budding yeast growth modifiers under rapamycin – strain BY4716, OD600, 96 h, primary screen (AID 1091); note: test concentration not given here; conditions: S. cerevisiae BY4716 + rapamycin, higher = more signal, called active from +8 up or from −8 down
# [5] = target: Torsin-1A-interacting protein 2 (Homo sapiens) (UniProt Q8NFQ8); assay: small molecules binding lysate-expressed LULL1 – cell lysate, human LULL1 lysate, 635/667 nm fluorescence, primary screen (AID 1092); conditions: small-molecule microarray, hLULL1 lysate binding, 635 nm fluorescence; higher = more signal;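 note: probe is lysate of COS7 cells overexpressing human LULL1; score merges per-feature 667 nm fluorescence with signal-to-noise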
# Torsin-1A-interacting protein 2 (Homo sapiens), sequence (Q8NFQ8 whole entry, looked up): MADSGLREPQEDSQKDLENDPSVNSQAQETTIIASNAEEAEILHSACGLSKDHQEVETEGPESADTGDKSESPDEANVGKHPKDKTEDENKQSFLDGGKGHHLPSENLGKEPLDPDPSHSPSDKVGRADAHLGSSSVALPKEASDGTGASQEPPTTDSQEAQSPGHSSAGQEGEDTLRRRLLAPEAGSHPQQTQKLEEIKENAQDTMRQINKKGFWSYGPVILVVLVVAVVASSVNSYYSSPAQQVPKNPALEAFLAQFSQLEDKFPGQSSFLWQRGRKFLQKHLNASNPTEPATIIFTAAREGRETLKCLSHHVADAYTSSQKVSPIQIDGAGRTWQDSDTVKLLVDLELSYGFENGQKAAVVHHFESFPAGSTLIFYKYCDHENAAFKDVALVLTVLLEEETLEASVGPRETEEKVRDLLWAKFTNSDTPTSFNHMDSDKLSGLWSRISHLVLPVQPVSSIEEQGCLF
# [6] = optical density change of DRC41 E. coli – strain DRC41, OD650, 24 h, E. coli filamentation project, primary screen (AID 1093);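 note: MC1000 strain lacking acrAB efflux and sulA so SOS filamentation is blocked; test concentration not given here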; conditions: E. coli DRC41 growth, higher = more signal, called active from +8 up or from −8 down
# [7] = probe aLefty2 binding to arrayed compounds – biochemical, biotinylated probe, 635/667 nm fluorescence, primary screen (AID 1094); conditions: small-molecule microarray, higher = more signal;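 note: score merges spot fluorescence near 667 nm with spot signal-to-noise ratio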
# [8] = system: Noggin (protein binding on small-molecule microarray); assay: small molecules binding Noggin protein – biochemical, 635/667 nm fluorescence, primary screen (AID 1095); conditions: 635 nm fluorescence, higher = more signal;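 note: score merges 667 nm feature fluorescence with signal to noise over triplicate slides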
# [9] = target: Neurogenic locus notch homolog protein 3 (Homo sapiens) (UniProt Q9UM47); assay: small molecules binding NOTCH3 protein – biochemical, 635/667 nm fluorescence, primary screen (AID 1096); conditions: small-molecule microarray, 635 nm fluorescence, higher = more signal
# Neurogenic locus notch homolog protein 3 (Homo sapiens), sequence (Q9UM47 whole entry, looked up): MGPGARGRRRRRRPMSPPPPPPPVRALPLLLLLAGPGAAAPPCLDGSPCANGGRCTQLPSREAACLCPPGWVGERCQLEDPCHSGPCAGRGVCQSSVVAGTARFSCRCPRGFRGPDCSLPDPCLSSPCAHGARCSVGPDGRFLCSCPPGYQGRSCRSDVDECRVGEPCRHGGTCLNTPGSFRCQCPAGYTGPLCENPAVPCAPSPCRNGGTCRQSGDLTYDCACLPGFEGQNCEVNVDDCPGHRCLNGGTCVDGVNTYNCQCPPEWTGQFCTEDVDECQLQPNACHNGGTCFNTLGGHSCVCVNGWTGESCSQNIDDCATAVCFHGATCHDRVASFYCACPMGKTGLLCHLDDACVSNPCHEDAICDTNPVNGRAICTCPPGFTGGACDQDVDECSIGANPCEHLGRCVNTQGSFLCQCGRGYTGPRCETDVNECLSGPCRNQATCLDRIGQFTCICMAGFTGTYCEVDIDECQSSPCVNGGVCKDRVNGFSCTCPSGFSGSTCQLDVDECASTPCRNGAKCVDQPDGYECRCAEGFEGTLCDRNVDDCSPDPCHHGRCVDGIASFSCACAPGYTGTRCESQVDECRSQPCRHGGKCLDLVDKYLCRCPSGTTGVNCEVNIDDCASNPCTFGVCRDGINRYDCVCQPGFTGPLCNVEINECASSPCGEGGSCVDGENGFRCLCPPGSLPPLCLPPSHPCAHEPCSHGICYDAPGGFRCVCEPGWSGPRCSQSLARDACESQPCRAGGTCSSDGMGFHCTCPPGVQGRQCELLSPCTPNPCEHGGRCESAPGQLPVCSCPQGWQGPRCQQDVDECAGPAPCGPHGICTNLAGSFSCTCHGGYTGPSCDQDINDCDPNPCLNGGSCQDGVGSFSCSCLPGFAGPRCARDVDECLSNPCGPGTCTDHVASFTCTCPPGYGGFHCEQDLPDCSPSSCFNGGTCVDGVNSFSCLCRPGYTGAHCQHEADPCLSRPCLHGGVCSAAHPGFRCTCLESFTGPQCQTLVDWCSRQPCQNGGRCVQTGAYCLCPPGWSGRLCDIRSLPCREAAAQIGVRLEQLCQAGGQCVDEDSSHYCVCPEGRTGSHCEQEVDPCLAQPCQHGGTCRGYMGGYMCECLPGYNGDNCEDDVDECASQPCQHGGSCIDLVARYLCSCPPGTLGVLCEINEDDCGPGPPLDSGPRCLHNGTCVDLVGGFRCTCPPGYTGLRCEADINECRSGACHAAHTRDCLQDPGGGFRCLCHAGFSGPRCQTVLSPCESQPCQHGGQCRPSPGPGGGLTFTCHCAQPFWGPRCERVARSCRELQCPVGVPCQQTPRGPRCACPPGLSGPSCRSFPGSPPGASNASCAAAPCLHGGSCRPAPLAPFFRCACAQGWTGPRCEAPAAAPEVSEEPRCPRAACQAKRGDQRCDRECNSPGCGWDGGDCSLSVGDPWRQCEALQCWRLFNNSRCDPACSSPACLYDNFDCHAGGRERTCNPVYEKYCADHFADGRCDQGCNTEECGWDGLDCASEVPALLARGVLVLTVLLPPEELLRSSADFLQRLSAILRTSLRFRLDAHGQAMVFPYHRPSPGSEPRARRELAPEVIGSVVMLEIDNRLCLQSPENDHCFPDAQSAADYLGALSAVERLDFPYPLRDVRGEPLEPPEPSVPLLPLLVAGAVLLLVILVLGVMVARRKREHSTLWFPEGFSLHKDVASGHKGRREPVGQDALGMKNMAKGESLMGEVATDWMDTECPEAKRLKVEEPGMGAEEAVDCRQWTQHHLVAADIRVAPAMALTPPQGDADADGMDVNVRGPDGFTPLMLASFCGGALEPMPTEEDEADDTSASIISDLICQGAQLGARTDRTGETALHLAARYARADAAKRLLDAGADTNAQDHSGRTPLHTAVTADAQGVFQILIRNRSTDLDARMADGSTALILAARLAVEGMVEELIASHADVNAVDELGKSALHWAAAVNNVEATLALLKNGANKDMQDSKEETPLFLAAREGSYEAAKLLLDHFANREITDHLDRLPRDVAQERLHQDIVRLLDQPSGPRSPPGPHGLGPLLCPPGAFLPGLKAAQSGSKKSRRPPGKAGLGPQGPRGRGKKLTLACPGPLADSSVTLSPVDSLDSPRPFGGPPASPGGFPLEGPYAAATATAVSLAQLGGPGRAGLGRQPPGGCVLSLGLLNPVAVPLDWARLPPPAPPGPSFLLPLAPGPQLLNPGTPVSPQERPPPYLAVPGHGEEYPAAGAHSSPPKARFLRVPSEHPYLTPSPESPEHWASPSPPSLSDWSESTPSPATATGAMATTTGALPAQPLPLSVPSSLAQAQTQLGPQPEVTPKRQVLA
# [10] = probe aEGFR binding to arrayed compounds – biochemical, biotinylated probe, 635/667 nm fluorescence, primary screen (AID 1097); conditions: small-molecule microarray, higher = more signal;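 note: probe is a biotinylated anti-EGFR antibody binding compounds printed on slides; score combines fluorescence near 667 nm and signal to noise of each spot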
Structure (SMILES),composite z-score [1],z-score [2],z-score [3],z-score [4],composite z-score [5],z-score [6],composite z-score [7],composite z-score [8],composite z-score [9],composite z-score [10]
O=C1N(CCS(=O)(=O)c2ccccc2)Cc2ccccc2[C@@H]2OC(c3ccc(OCCCO)cc3)=N[C@]12CCS(=O)(=O)c1ccccc1,1.53,2.61 (inactive),1.97 (inactive),6.29 (inactive),3.23,0.833 (inactive),0.338,1.06,1.02,0.266
[N-]=[N+]=Nc1ccccc1C[C@]1(C(=O)NCc2ccccc2)COC(c2ccc(OCCCO)cc2)=N1,1.32,1.04 (inactive),0.184 (inactive),32.1 (active),3.33,1.04 (inactive),0.0573,0.544,1.08,-0.0669
COCCOC(=O)N1C(=O)[C@@]2(c3ccccc31)[C@H](c1ccccc1OCCO)N1[C@H](c3ccccc3)[C@H](c3ccccc3)OC(=O)[C@H]1[C@@H]2C(N)=O,1.56,1.83 (inactive),1.54 (inactive),3.59 (inactive),2.89,0.0834 (inactive),0.198,0.463,1.08,0.0258
COCC1C2CC[C@H]3C(OCc4ccc(OC)cc4)OC[C@]4(C)[C@H]3C2=C(CN4C(=O)OC(C)(C)C)[C@H](C)C1COC (stereo not given in full),1.57,-1.23 (inactive),-1.18 (inactive),-0.444 (inactive),3.78,-1.22 (inactive),0.0359,0.372,1.05,-0.0656
COCCOC(=O)N1C(=O)[C@@]2(c3cc(C#CCCO)ccc31)[C@H](c1ccccc1OCCO)N1[C@H](c3ccccc3)[C@H](c3ccccc3)OC(=O)[C@H]1[C@@H]2C(=O)N1CCCCCCC1,1.54,1.76 (inactive),0.11 (inactive),2.88 (inactive),3.57,1.06 (inactive),1.39,1.86,1.05,0.837
C=CC[C@H](OC(=O)Nc1ccc(SC)cc1)c1ccc(OCCO)cc1,-0.693,-0.739 (inactive),-2.94 (inactive),-0.598 (inactive),0.639,0.951 (inactive),-0.15,0.732,0.201,-0.19
C=CCNC(=O)[C@H]1[C@@H]2C(=O)O[C@@H](c3ccccc3)[C@@H](c3ccccc3)N2[C@@H](c2ccc(OCCO)cc2)[C@]12C(=O)Nc1ccc(C#CCNC(N)=O)cc12,1.56,2.34 (inactive),1.48 (inactive),4.76 (inactive),1.98,0.714 (inactive),0.155,1.1,1.07,0.0562
